Laboratory results from PubChem BioAssay (NCATS).
Records with an inconclusive call do not appear. Active and inactive are the calls of the source. The call rests on the fitted dose curve; in most records, active means well fitted cell-killing curve with a large enough effect; inconclusive means small, poorly fitted or top-dose-only effect, or effect the other way; inactive means flat fitted curve, though single readings scatter.

Legend:
Assay in all cases: Primary qHTS to identify gynecologic anti-cancer compounds using libraries of approved drugs and bioactive compounds (AID 1345084); further: nearly all actives have a fitted effect of over 55% in size
[1] = system: C33A; details: Gynecologic cancer cell panel viability, ATPlite luminescence, 48 h; series mostly up to 57.5 µM
Summary of the method: (§1)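 Cells, 1,000 per well, plated 16 h, then exposed 48 h at 37 C to compounds. Viability by ATPlite luminescence after 15 min at room temperature.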

[2] = system: CAOV3; details: Gynecologic cancer cell panel viability, ATPlite luminescence, 48 h; series mostly up to 57.5 µM
Summary of the method: as §1

[3] = system: CASKI; details: Gynecologic cancer cell panel viability, ATPlite luminescence, 48 h; series mostly up to 57.5 µM
Summary of the method: as §1

[4] = system: Es-2; details: Gynecologic cancer cell panel viability, ATPlite luminescence, 48 h; series mostly up to 57.5 µM
Summary of the method: as §1

[5] = system: HeLa; details: Gynecologic cancer cell panel viability, ATPlite luminescence, 48 h; series mostly up to 57.5 µM
Summary of the method: as §1

[6] = system: Hek293T; details: Gynecologic cancer cell panel viability, ATPlite luminescence, 48 h, control line for the selectivity index; series mostly up to 57.5 µM
Summary of the method: as §1

[7] = system: JEG-3; details: Gynecologic cancer cell panel viability, ATPlite luminescence, 48 h; series mostly up to 57.5 µM
Summary of the method: as §1

[8] = system: OV90; details: Gynecologic cancer cell panel viability, ATPlite luminescence, 48 h; series mostly up to 57.5 µM
Summary of the method: as §1

[9] = system: PA-1; details: Gynecologic cancer cell panel viability, ATPlite luminescence, 48 h; series mostly up to 57.5 µM
Summary of the method: as §1

[10] = system: SKOV3; details: Gynecologic cancer cell panel viability, ATPlite luminescence, 48 h; series mostly up to 57.5 µM
Summary of the method: as §1

[11] = system: Tov-21-G; details: Gynecologic cancer cell panel viability, ATPlite luminescence, 48 h; series mostly up to 57.5 µM
Summary of the method: as §1

[12] = system: Tov112D; details: Gynecologic cancer cell panel viability, ATPlite luminescence, 48 h; series mostly up to 57.5 µM
Summary of the method: as §1
On the % scale 0 is the no-effect control and ±100 the full control effect.

C=C1CCC2C(C)(C)C(O)CCC2(C)C1CCC(C)CCO (stereo unspecified)
inactive: Potency [1] | Potency [2] | Potency [3] | Potency [4] | Potency [5] | Potency [6] | Potency [7] | Potency [8] | Potency [9] | Potency [10] | Potency [11] | Potency [12]

CC(C)[C@H]1CC[C@@]2(O)COC(=O)[C@H]2[C@@H]1/C=C(\CO)C(=O)O
inactive: Potency [1] | Potency [2] | Potency [3] | Potency [4] | Potency [5] | Potency [6] | Potency [7] | Potency [8] | Potency [9] | Potency [10] | Potency [11] | Potency [12]

CC(C)C(N)C(=O)OCCOCn1cnc2c(=O)[nH]c(N)nc21 (stereo unspecified)
inactive: Potency [1] | Potency [2] | Potency [3] | Potency [4] | Potency [5] | Potency [6] | Potency [7] | Potency [8] | Potency [9] | Potency [10] | Potency [11] | Potency [12]

C=C(CO)C12OC1C1(C)C(=CC2=O)C(O)C(O)CC1C (stereo unspecified)
inactive: Potency [1] | Potency [2] | Potency [3] | Potency [4] | Potency [5] | Potency [6] | Potency [7] | Potency [8] | Potency [9] | Potency [10] | Potency [11] | Potency [12]

C[C@@H]1C(=O)O[C@H](C)[C@H]1CC(=O)[C@](C)(O)[C@H]1CC[C@@]2(O)C3=CC(=O)[C@@H]4C[C@@H](O)[C@@H](O)C[C@]4(C)C3CC[C@]12C (stereo partly specified)
inactive: Potency [1] | Potency [2] | Potency [3] | Potency [4] | Potency [5] | Potency [6] | Potency [7] | Potency [8] | Potency [9] | Potency [10] | Potency [11] | Potency [12]

OC[C@H]1O[C@@H](OC[C@H]2O[C@@H](OC/C=C/c3ccccc3)[C@H](O)[C@@H](O)[C@@H]2O)[C@@H](O)[C@@H]1O
inactive: Potency [1] | Potency [2] | Potency [3] | Potency [4] | Potency [5] | Potency [6] | Potency [7] | Potency [8] | Potency [9] | Potency [10] | Potency [11] | Potency [12]

COC(=O)[C@H](O)[C@H]1C(C)(C)[C@H](OC(=O)C(C)C)[C@@]2(O)C(=O)[C@]1(C)C1CC[C@]3(C)C(CC(=O)O[C@H]3c3ccoc3)[C@]13O[C@@H]32 (stereo partly specified)
inactive: Potency [1] | Potency [2] | Potency [3] | Potency [4] | Potency [5] | Potency [6] | Potency [7] | Potency [8] | Potency [9] | Potency [10] | Potency [11] | Potency [12]

C/C=C/C=C/[C@@H]1O[C@](O)([C@H](CC)C(=O)NC/C=C/C=C(\C)[C@@H](OC)[C@@H](C)C2OC(/C=C/C=C/C=C(\C)C(=O)c3c(O)cc[nH]c3=O)[C@H](O)[C@@H]2O)[C@H](O)[C@H](O)C1(C)C (stereo partly specified)
inactive: Potency [1] | Potency [2] | Potency [3] | Potency [4] | Potency [5] | Potency [6] | Potency [7] | Potency [8] | Potency [9] | Potency [10] | Potency [11] | Potency [12]

C=C[C@H]1[C@H](O[C@@H]2O[C@H](CO)[C@@H](O)[C@H](O)[C@H]2O)OC=C(C(=O)OC)[C@H]1CC(=O)O
inactive: Potency [1] | Potency [2] | Potency [3] | Potency [4] | Potency [5] | Potency [6] | Potency [7] | Potency [8] | Potency [9] | Potency [10] | Potency [11] | Potency [12]

CC1(C)CC[C@]2(C(=O)O[C@@H]3O[C@H](CO[C@@H]4O[C@H](CO)[C@@H](O)[C@H](O)[C@H]4O[C@@H]4O[C@H](CO)[C@H](O)[C@H](O)[C@H]4O)[C@@H](O)[C@H](O[C@@H]4O[C@H](CO)[C@@H](O)[C@H](O)[C@H]4O)[C@H]3O)CC[C@]3(C)C(=CCC4[C@@]5(C)CC[C@H](O[C@@H]6OC[C@@H](O)[C@H](O)[C@H]6O)[C@@](C)(C(=O)O)C5CC[C@]43C)[C@@H]2C1 (stereo partly specified)
inactive: activity change, negative = cytotoxicity [1] -13.6% [at 6.55 µM] | activity change, negative = cytotoxicity [2] 6.72% [at 6.55 µM] | activity change, negative = cytotoxicity [3] -6.95% [at 6.55 µM] | activity change, negative = cytotoxicity [4] 3.44% [at 6.55 µM] | activity change, negative = cytotoxicity [5] 0.826% [at 6.55 µM] | activity change, negative = cytotoxicity [6] 8.22% [at 6.55 µM] | activity change, negative = cytotoxicity [7] -2.73% [at 6.55 µM] | activity change, negative = cytotoxicity [8] 3.06% [at 6.55 µM] | activity change, negative = cytotoxicity [9] -1.12% [at 6.55 µM] | activity change, negative = cytotoxicity [10] 19.9% [at 6.55 µM] | activity change, negative = cytotoxicity [11] 4.04% [at 6.55 µM] | activity change, negative = cytotoxicity [12] 5.73% [at 6.55 µM]

CC/C=C\CCO[C@@H]1O[C@H](CO[C@@H]2OC[C@H](O)[C@H](O)[C@H]2O)[C@@H](O)[C@H](O)[C@H]1O
inactive: Potency [1] | Potency [2] | Potency [3] | Potency [4] | Potency [5] | Potency [6] | Potency [7] | Potency [8] | Potency [9] | Potency [10] | Potency [11] | Potency [12]

COCC1OC(OC(C)(C)C2CCC3(C)C=C(C4CCC5C4(C)CC(O)C4OC(C(C)(C)OC6OC(CO)C(O)C(O)C6NC(C)=O)CCC45C)CCC3O2)C(NC(C)=O)C(O)C1O (stereo unspecified)
inactive: activity change, negative = cytotoxicity [1] 10.6% [at 11.6 µM] | activity change, negative = cytotoxicity [2] -5.9% [at 11.6 µM] | activity change, negative = cytotoxicity [3] 12.8% [at 11.6 µM] | activity change, negative = cytotoxicity [4] 0.877% [at 11.6 µM] | activity change, negative = cytotoxicity [5] 1.62% [at 11.6 µM] | activity change, negative = cytotoxicity [6] -4.4% [at 11.6 µM] | activity change, negative = cytotoxicity [7] 3.33% [at 11.6 µM] | activity change, negative = cytotoxicity [8] 3.61% [at 11.6 µM] | activity change, negative = cytotoxicity [9] -1.55% [at 11.6 µM] | activity change, negative = cytotoxicity [10] 9.88% [at 11.6 µM] | activity change, negative = cytotoxicity [11] 1.68% [at 11.6 µM] | activity change, negative = cytotoxicity [12] -1.97% [at 11.6 µM]

COc1cc(Br)c(S(=O)(=O)Nc2ccc(C(F)(F)F)c(O[C@@H]3CCN(C)C3)c2)cc1OC
inactive: Potency [1] | Potency [2] | Potency [3] | Potency [4] | Potency [5] | Potency [6] | Potency [7] | Potency [8] | Potency [9] | Potency [10] | Potency [11] | Potency [12]
